Results as given in PubChem BioAssay (EPA / NIEHS).
“And” between values parts separate entries of the source, which are not always exact repeats. Equal entries are not always repeated. Inconclusive results are not listed. Some structures have more than one record in an assay (separate samples or runs), and their calls can disagree. The source made the active and inactive calls. How the source made its calls, unless noted: active means hit-call score of the fitted dose curve at least 0.9, where 1 is the maximum; inactive means score below 0.9.

Tests used:
[1] = target: Myc proto-oncogene protein (Homo sapiens) (UniProt P01106); test: ATG_Myc_CIS: Attagene CIS-FACTORIAL HepG2 Assay for human Myelocytomatosis (Myc) Proto-Oncogene Transcription Factor (AID 2282990); details: HepG2, Attagene cis-reporter transcription factor activity; actives raise or lower the signal
Chain of Myc proto-oncogene protein (Homo sapiens) (P01106 whole entry, looked up): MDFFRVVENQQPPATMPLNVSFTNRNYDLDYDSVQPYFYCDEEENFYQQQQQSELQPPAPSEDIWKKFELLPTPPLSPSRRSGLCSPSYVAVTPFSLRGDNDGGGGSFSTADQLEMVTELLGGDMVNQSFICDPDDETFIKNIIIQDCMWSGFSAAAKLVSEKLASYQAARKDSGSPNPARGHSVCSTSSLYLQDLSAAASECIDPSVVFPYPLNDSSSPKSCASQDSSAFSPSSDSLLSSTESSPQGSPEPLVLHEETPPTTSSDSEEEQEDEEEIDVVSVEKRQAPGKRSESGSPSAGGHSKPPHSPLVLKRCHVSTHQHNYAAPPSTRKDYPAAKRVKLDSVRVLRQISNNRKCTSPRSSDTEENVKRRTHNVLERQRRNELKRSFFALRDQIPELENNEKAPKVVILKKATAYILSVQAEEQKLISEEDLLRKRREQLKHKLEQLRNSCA
Summary of the method: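 HepG2, transient MRTU transfection (cis promoters, endogenous TFs); 24 h dosing; TriZol RNA → oligo(dT) RT → PCR → 6-FAM primer extension → HpaI cut → CE. Bidirectional fit vs DMSO.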

[2] = ATG_NF_kB_CIS: Attagene CIS-FACTORIAL HepG2 Assay for human Nuclear Factor Kappa B (NF-kB) (AID 2282991); details: HepG2 Attagene cis-factorial NF-kB reporter mRNA; actives raise or lower the signal
Summary of the method: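 Transient MRTU transfection of human HepG2 liver cells → 24 h chemical exposure → total RNA, oligo(dT) RT → PCR, 6-FAM primer extension, HpaI digest 2 h 37 C → CE fragment analysis. Bidirectional fitting, DMSO negative control.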

[3] = ATG_NRF2_ARE_CIS: Attagene CIS-FACTORIAL HepG2 Assay for human Nuclear Factor Erythroid 2 Related Factor 2 (NFR2) response to Antioxidant Response Elements (ARE) (AID 2282992); details: HepG2 Attagene ARE/NRF2 reporter, transcription factor activity; actives raise or lower the signal;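 on AC50: reporter mRNA level measured by RT-PCR and capillary electrophoresis fluorescence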
Summary of the method: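 HepG2 cells transiently transfected with multiplexed cis-regulated reporter transcription units measure endogenous transcription factor activity. Reporter mRNA at 24 h is quantified by RT-PCR, fluorescent labelling and capillary electrophoresis, with bidirectional fitting relative to DMSO.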

[4] = ATG_Oct_MLP_CIS: Attagene CIS-FACTORIAL HepG2 Assay for human Octamer-Binding Transcription Factor (Oct) (AID 2282993); details: HepG2 Attagene cis-factorial Oct reporter, mRNA; actives raise or lower the signal
Summary of the method: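 After 24 h compound exposure, transfected HepG2 cells were lysed for total RNA; reporter-specific cDNA was PCR-amplified, fluorescently labelled and sized by capillary electrophoresis. Bidirectional curve fitting used DMSO as baseline.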

[5] = target: Cellular tumor antigen p53 (Homo sapiens) (UniProt P04637); test: ATG_p53_CIS: Attagene CIS-FACTORIAL HepG2 Assay for human p53 Transcription Factor (AID 2282994); details: HepG2 p53 cis-element reporter, Attagene mRNA; actives raise or lower the signal
Chain of Cellular tumor antigen p53 (Homo sapiens) (P04637 whole entry, looked up): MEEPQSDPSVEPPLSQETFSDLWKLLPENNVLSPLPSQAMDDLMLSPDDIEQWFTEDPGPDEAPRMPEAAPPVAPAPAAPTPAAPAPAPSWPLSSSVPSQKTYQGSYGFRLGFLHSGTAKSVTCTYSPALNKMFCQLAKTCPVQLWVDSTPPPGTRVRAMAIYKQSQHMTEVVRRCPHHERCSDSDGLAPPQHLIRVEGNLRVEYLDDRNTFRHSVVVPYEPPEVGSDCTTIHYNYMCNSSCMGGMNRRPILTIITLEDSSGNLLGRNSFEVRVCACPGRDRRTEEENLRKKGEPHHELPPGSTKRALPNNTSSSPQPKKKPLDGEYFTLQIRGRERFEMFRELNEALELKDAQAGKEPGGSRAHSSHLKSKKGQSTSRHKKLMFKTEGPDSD
Summary of the method: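 HepG2 cells transiently transfected with multiplexed cis-regulated reporter transcription units read endogenous TF activity. After 24 h compound exposure, reporter mRNA was quantified by RT-PCR, fluorescent labelling, HpaI digestion and capillary electrophoresis; bidirectional fits versus DMSO baseline.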

[6] = BSK_3C_uPAR: BioMAP Diversity Plus: 3C Assay for Urokinase-type plasminogen activator receptor (uPAR) Biomarker Activity (AID 2282998); details: BioMAP 3C HUVEC, uPAR biomarker ELISA; actives raise or lower the signal
Summary of the method: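 Values derive from bidirectional curve fitting relative to DMSO, which served as baseline of activity. uPAR was measured by ELISA in human umbilical vein endothelial primary cultures 24 h after compound addition.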

[7] = BSK_3C_VCAM1: BioMAP Diversity Plus: 3C Assay for Vascular cell adhesion molecule 1 (VCAM1) Biomarker Activity (AID 2282999); details: BioMAP 3C HUVEC, VCAM1 ELISA, cytokine-stimulated; actives raise or lower the signal
Summary of the method: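 Endothelial cells from human umbilical vein are treated with test chemical. At 24 h, VCAM-1 is measured by ELISA, and responses in either direction are fitted relative to DMSO.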

[8] = BSK_4H_Eotaxin3: BioMAP Diversity Plus: 4H Assay for Eotaxin 3 Biomarker Activity (AID 2283000); details: primary human endothelial cells (HUVEC); actives raise or lower the signal;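 on outcome: CCL26 protein level quantified by ELISA in parallel with SRB cytotoxicity check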
Summary of the method: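 ELISA quantitation of CCL26 (Eotaxin-3) protein from chemically dosed human vascular endothelial cells at 24 h; increases and decreases both scored relative to DMSO-treated baseline.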

[9] = target: human Peroxisome Proliferator-activated Receptor alpha (PPARa), PPARA (gene 5465) (UniProt Q07869); test: ATG_PPARa_TRANS: Attagene TRANS-FACTORIAL HepG2 Assay for human Peroxisome Proliferator-activated Receptor alpha (PPARa) (AID 2283001; active means hit-call score of the fitted dose curve at least 0.9, where 1 is the maximum)
Chain of human Peroxisome Proliferator-activated Receptor alpha (PPARa), PPARA (gene 5465) (Q07869 whole entry, looked up, the tested form may be a part): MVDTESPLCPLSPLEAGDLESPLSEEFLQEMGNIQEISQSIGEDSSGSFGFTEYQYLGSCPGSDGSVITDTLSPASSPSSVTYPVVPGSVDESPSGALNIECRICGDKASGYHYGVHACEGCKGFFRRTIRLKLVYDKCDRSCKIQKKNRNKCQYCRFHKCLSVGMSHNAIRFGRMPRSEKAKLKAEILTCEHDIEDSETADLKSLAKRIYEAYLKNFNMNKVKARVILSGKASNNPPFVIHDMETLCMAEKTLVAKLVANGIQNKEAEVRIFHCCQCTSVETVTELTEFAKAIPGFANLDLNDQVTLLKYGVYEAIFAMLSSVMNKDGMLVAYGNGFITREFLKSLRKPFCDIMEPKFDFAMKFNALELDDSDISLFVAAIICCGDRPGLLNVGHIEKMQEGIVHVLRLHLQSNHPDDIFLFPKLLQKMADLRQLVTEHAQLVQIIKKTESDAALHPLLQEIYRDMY
Summary of the method: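 Read-out is fluorescence of reporter cDNA fragments resolved by capillary electrophoresis after RT-PCR. Human HepG2 liver cells carried transfected PPARa-Gal4 chimera and GAL4-UAS reporter units, treated 24 h; activity scored as increase over DMSO.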

[10] = read-out: Intercellular Adhesion Molecule 1 (ICAM1), ICAM1 (gene 3383); test: BSK_3C_ICAM1: BioMAP Diversity Plus: 3C Assay for Intercellular Adhesion Molecule 1 (ICAM1) Biomarker Activity (AID 2283003); details: primary human endothelial cells (HUVEC); actives raise or lower the signal
Summary of the method: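 HUVEC primary cells stimulated under 3C conditions; ICAM1 measured by ELISA 24 h after compound dosing. Curves fitted bidirectionally against the DMSO baseline. Overt cytotoxicity checked by SRB staining of parallel cultures.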

[11] = BSK_3C_Proliferation: Cell Proliferation Assessment in the BioMAP Diversity Plus: 3C Assay (AID 2283006); details: primary human endothelial cells (HUVEC);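 on AC50: potency may reflect either rise or fall in cell number versus DMSO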
Summary of the method: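 Subconfluent HUVEC (3C system) cultured with chemical; relative cell number read at 48 h by sulforhodamine B total-protein staining (0.1% SRB after 10% TCA fixation, 560 nm). Bidirectional fit relative to DMSO.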

[12] = target: Peroxisome proliferator-activated receptor gamma (Homo sapiens) (UniProt P37231); test: ATG_PPARg_TRANS: Attagene TRANS-FACTORIAL HepG2 Assay for human Peroxisome Proliferator-activated Receptor-gamma (PPARg) (AID 2283007; active means hit-call score of the fitted dose curve at least 0.9, where 1 is the maximum)
Chain of Peroxisome proliferator-activated receptor gamma (Homo sapiens) (P37231 whole entry, looked up, the tested form may be a part): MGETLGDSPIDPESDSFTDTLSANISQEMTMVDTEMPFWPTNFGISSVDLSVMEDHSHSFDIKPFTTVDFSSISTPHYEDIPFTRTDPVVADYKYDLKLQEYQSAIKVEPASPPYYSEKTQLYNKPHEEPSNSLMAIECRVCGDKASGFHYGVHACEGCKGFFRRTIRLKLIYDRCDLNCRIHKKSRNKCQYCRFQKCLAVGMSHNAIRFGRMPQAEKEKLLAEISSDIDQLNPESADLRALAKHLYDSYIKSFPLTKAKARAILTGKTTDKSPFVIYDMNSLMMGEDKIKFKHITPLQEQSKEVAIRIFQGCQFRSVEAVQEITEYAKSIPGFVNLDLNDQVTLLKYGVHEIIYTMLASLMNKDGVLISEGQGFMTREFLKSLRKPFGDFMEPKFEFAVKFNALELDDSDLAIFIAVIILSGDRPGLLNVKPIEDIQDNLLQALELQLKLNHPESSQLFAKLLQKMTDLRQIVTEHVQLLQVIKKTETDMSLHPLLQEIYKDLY
Summary of the method: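 Transient transfection of HepG2 with GAL4-UAS-driven reporter units; chemical dosing 24 h; total RNA → oligo(dT) RT → PCR with reporter primers → 6-FAM primer extension → HpaI digest 2 h 37 C → capillary electrophoresis. Positive direction vs DMSO.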

[13] = target: Nuclear receptor subfamily 1 group I member 2 (Homo sapiens) (UniProt O75469); test: ATG_PXR_TRANS: Attagene TRANS-FACTORIAL HepG2 Assay for human Pregnane X Receptor (PXR) (AID 2283008; active means hit-call score of the fitted dose curve at least 0.9, where 1 is the maximum)
Chain of Nuclear receptor subfamily 1 group I member 2 (Homo sapiens) (O75469 whole entry, looked up, the tested form may be a part): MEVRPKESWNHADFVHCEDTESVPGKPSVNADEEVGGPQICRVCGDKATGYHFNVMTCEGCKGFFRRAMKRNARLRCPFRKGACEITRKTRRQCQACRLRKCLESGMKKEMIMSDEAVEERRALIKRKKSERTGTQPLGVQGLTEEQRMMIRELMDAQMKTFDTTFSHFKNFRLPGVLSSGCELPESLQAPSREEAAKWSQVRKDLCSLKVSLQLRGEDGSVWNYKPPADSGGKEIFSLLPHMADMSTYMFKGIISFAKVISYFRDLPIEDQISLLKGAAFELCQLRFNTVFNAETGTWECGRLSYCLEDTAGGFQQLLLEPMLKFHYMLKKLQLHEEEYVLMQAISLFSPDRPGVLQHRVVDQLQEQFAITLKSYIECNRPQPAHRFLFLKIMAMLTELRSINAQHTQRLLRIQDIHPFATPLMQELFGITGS
Summary of the method: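 HepG2 cells transiently transfected with multiple reporter units, here a PXR-GAL4 chimera driving a GAL4-UAS reporter; 24 h compound exposure. Reporter mRNA measured by RT-PCR, FAM labelling and capillary electrophoresis; gain of signal fitted against DMSO baseline.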

[14] = target: human RAR-related Orphan Receptor beta (RORb), RORB (gene 6096) (UniProt Q92753); test: ATG_RORb_TRANS: Attagene TRANS-FACTORIAL HepG2 Assay for human RAR-related Orphan Receptor beta (RORb) (AID 2283010; active means hit-call score of the fitted dose curve at least 0.9, where 1 is the maximum)
Chain of human RAR-related Orphan Receptor beta (RORb), RORB (gene 6096) (Q92753 whole entry, looked up, the tested form may be a part): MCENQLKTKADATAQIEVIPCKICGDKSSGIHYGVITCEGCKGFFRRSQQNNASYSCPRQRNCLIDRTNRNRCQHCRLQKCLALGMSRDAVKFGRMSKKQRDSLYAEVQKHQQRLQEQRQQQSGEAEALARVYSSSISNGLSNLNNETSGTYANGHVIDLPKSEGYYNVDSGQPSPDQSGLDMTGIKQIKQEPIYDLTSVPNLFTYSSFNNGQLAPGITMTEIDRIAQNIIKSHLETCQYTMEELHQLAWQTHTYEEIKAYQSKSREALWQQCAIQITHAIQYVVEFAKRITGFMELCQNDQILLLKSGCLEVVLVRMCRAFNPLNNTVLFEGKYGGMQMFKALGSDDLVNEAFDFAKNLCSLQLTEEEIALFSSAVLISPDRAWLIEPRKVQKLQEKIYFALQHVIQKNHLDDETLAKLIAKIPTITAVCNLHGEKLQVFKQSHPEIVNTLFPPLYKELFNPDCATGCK
Summary of the method: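 HepG2 cells transiently transfected with GAL4-UAS reporter units expressing chimeric NR-Gal4 protein; reporter mRNA measured 24 h after dosing by RT-PCR, 6-FAM labelling and capillary electrophoresis. Gain-of-signal fitted relative to DMSO baseline.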

[15] = target: human Peroxisome Proliferator-activated Receptor delta (PPARd), PPARD (gene 5467) (UniProt Q03181); test: ATG_PPARd_TRANS: Attagene TRANS-FACTORIAL HepG2 Assay for human Peroxisome Proliferator-activated Receptor delta (PPARd) (AID 2283002; active means hit-call score of the fitted dose curve at least 0.9, where 1 is the maximum)
Chain of human Peroxisome Proliferator-activated Receptor delta (PPARd), PPARD (gene 5467) (Q03181 whole entry, looked up, the tested form may be a part): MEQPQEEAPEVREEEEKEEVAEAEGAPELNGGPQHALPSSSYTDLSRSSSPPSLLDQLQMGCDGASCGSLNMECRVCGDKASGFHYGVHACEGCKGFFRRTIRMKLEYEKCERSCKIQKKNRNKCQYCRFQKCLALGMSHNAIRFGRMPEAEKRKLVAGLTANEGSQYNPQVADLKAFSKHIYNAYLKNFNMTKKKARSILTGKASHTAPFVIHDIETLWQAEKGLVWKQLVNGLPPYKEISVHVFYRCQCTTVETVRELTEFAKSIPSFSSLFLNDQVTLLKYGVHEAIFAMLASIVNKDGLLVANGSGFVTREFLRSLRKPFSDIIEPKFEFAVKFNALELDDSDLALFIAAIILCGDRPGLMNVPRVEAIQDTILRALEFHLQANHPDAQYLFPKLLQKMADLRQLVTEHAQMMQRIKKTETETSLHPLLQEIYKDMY
Summary of the method: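 Transient HepG2 transfection (multiple GAL4-UAS RTUs, chimeric receptor-Gal4); 24 h dosing; total RNA → oligo(dT) RT → PCR → 6-FAM primer extension → HpaI cut → CE. Positive direction vs DMSO.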

[16] = target: Retinoic acid receptor alpha (Homo sapiens) (UniProt P10276); test: ATG_RARa_TRANS: Attagene TRANS-FACTORIAL HepG2 Assay for human Retinoic Acid Receptor alpha (RARa) (AID 2283005; active means hit-call score of the fitted dose curve at least 0.9, where 1 is the maximum)
Chain of Retinoic acid receptor alpha (Homo sapiens) (P10276 whole entry, looked up, the tested form may be a part): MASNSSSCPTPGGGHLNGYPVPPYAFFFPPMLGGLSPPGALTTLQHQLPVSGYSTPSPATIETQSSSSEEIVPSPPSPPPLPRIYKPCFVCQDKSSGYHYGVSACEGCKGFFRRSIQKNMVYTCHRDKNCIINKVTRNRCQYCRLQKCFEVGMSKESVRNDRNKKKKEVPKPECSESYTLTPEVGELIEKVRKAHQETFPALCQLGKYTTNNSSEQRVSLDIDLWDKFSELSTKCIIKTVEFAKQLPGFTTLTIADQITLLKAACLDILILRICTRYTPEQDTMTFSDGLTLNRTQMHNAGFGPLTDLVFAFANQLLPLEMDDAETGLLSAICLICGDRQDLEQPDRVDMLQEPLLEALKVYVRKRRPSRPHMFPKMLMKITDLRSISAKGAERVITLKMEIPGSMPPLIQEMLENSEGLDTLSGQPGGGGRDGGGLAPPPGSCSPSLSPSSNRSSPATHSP
Summary of the method: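 Reporter transcripts, measured by RT-PCR with fluorescent labeling and capillary electrophoresis after 24 h dosing, reflect activity of an exogenous human RARa–GAL4 fusion in transiently transfected HepG2. Fitted for increase relative to DMSO.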

[17] = BSK_3C_TissueFactor: BioMAP Diversity Plus: 3C Assay for Tissue Factor Biomarker Activity (AID 2282997); details: BioMAP 3C HUVEC, tissue factor biomarker readout; actives raise or lower the signal
Summary of the method: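 Endothelial monolayers (human umbilical vein, primary) are dosed, incubated 24 h, and assayed for Tissue Factor by ELISA; DMSO serves as negative control for bidirectional fitting.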

[18] = target: human RAR-related Orphan Receptor gamma (RORg), RORC (gene 6097) (UniProt P51449); test: ATG_RORg_TRANS: Attagene TRANS-FACTORIAL HepG2 Assay for human RAR-related Orphan Receptor gamma (RORg) (AID 2283011; active means hit-call score of the fitted dose curve at least 0.9, where 1 is the maximum)
Chain of human RAR-related Orphan Receptor gamma (RORg), RORC (gene 6097) (P51449 whole entry, looked up, the tested form may be a part): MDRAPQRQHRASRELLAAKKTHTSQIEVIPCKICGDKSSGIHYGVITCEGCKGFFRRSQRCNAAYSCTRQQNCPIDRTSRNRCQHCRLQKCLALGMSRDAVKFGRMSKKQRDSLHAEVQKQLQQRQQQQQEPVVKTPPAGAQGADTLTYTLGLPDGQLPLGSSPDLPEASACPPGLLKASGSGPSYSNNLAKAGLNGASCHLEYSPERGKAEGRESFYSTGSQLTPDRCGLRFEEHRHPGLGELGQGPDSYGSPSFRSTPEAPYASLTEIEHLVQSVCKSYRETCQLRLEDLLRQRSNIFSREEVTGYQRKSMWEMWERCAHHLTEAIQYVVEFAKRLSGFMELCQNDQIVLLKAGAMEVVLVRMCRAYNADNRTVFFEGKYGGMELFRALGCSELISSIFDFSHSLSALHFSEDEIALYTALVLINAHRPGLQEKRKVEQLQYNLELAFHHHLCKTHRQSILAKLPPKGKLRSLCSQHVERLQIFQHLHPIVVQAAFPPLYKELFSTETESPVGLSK
Summary of the method: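 Chimeric RORg-Gal4 transactivation in transfected HepG2; 24 h exposure; RT-PCR/capillary electrophoresis readout of reporter mRNA, DMSO baseline.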

[19] = target: human Retinoic Acid Receptor beta (RARb), RARB (gene 5915) (UniProt P10826); test: ATG_RARb_TRANS: Attagene TRANS-FACTORIAL HepG2 Assay for human Retinoic Acid Receptor beta (AID 2283004; active means hit-call score of the fitted dose curve at least 0.9, where 1 is the maximum)
Chain of human Retinoic Acid Receptor beta (RARb), RARB (gene 5915) (P10826 whole entry, looked up, the tested form may be a part): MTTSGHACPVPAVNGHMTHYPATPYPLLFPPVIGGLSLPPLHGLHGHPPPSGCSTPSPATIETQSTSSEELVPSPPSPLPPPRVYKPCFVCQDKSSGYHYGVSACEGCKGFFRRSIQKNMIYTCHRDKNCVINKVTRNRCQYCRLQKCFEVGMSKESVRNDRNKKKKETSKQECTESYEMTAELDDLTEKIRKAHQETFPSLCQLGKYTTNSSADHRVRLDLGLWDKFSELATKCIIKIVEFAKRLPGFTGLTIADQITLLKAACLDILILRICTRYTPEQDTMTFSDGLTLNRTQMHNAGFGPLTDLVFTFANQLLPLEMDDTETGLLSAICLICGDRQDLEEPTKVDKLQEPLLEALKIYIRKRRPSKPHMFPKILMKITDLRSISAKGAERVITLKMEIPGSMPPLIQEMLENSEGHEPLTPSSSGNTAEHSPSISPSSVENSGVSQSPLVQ
Summary of the method: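 Fluorescent capillary-electrophoresis detection of GAL4-UAS reporter mRNA defines the endpoint, with induction over DMSO-treated wells scored as activity. Transiently transfected human hepatoma HepG2 cells expressing exogenous NR–Gal4 proteins are exposed to test chemicals for 24 h.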

[20] = target: human Retinoic Acid Receptor gamma (RARg), RARG (gene 5916) (UniProt P13631); test: ATG_RARg_TRANS: Attagene TRANS-FACTORIAL HepG2 Assay for human Retinoic Acid Receptor gamma (RARg) (AID 2283009; active means hit-call score of the fitted dose curve at least 0.9, where 1 is the maximum)
Summary of the method: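 HepG2 transiently transfected with GAL4-UAS reporter units and chimeric NR-Gal4 constructs; 24 h compound exposure. Reporter mRNA quantified by RT-PCR, FAM labeling, HpaI digestion and capillary electrophoresis; gain-of-signal versus DMSO.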

c1ccc(-c2cccc(-c3ccccc3)c2)cc1
outcome [1]: inactive | outcome [2]: inactive | AC50 [3]: 40.9 µM (active) | outcome [4]: inactive | outcome [5]: inactive | AC50 [6]: 20 µM (active) | AC50 [7]: 20 µM (active) | AC50 [8]: 20 µM (active) | outcome [9]: inactive | outcome [10]: inactive | AC50 [11]: 13.2 µM (active) | outcome [12]: inactive | AC50 [13]: 11.5 µM (active) | outcome [14]: inactive

N#Cc1ccccc1Cl
outcome [1]: inactive | outcome [2]: inactive | outcome [3]: inactive | outcome [4]: inactive | outcome [5]: inactive | outcome [9]: inactive | outcome [15]: inactive | outcome [16]: inactive | outcome [13]: inactive | outcome [14]: inactive

CCN(CC)C(=O)C(Cl)=C(C)OP(=O)(OC)OC
outcome [1]: inactive | outcome [2]: inactive | AC50 [3]: 38.6 µM (active) | outcome [4]: inactive | outcome [5]: inactive | outcome [17]: inactive | outcome [6]: inactive | outcome [7]: inactive | outcome [8]: inactive | outcome [15]: inactive | outcome [10]: inactive | outcome [11]: inactive | outcome [12]: inactive | outcome [13]: inactive | outcome [14]: inactive | outcome [18]: inactive

Cc1cc(Cl)ccc1OCCCC(=O)O
outcome [1]: inactive | outcome [2]: inactive | outcome [3]: inactive | outcome [4]: inactive | outcome [5]: inactive | outcome [9]: inactive | outcome [19]: inactive | outcome [16]: inactive | AC50 [12]: 61.5 µM (active) | outcome [20]: inactive | outcome [18]: inactive

O=c1oc2ccccc2c(O)c1C(CC(O)c1ccc(-c2ccc(Br)cc2)cc1)c1ccccc1 (configuration not stated)
outcome [1]: inactive | AC50 [2]: 48.4 µM (active) | outcome [2]: inactive | AC50 [3]: 7.57 µM (active) | outcome [3]: inactive | AC50 [4]: 40.9 µM (active) | outcome [4]: inactive | AC50 [17]: 12.7 µM (active) | AC50 [6]: 5.92 µM (active) | AC50 [7]: 21.6 µM (active) | AC50 [8]: 16.9 µM (active) | AC50 [10]: 27.2 µM (active) | AC50 [11]: 6.58 µM (active) | AC50 [12]: 3.95 µM (active) and 676 nM (active) | AC50 [13]: 5.19 µM (active) and 7.74 µM (active) | outcome [14]: inactive

C#CCOC(=O)/C=C(C)/C=C/CC(C)CCCC(C)C (configuration not stated)
outcome [1]: inactive | outcome [2]: inactive | AC50 [3]: 57.3 µM (active) | AC50 [4]: 35.7 µM (active) | outcome [5]: inactive | AC50 [6]: 33.5 µM (active) | outcome [7]: inactive | AC50 [8]: 20 µM (active) | outcome [15]: inactive | outcome [10]: inactive | outcome [19]: inactive | outcome [16]: inactive | AC50 [11]: 23.6 µM (active) | AC50 [12]: 27.8 µM (active) | AC50 [13]: 27.4 µM (active) | outcome [14]: inactive | outcome [18]: inactive

CCCCOC(C)=O
outcome [1]: inactive | outcome [2]: inactive | outcome [3]: inactive | outcome [4]: inactive | outcome [5]: inactive | outcome [9]: inactive | outcome [15]: inactive | outcome [16]: inactive | outcome [12]: inactive | outcome [13]: inactive | outcome [14]: inactive | outcome [18]: inactive

N#CCCC(Br)(C#N)CBr (configuration not stated)
outcome [1]: inactive | AC50 [2]: 33.4 µM (active) | outcome [3]: inactive | AC50 [4]: 50 µM (active) | AC50 [5]: 52.8 µM (active) | AC50 [6]: 5.36 µM (active) | AC50 [7]: 7.92 µM (active) | AC50 [8]: 8.6 µM (active) | AC50 [10]: 11 µM (active) | AC50 [11]: 1.28 µM (active) | outcome [12]: inactive
